Assay [1] in a line: qHTS assay to identify small molecule agonists of the hypoxia (HIF-1) signaling pathway - cell viability counter screen (AID 1224844; calls by dose curve; note: nearly all actives have a fitted effect of over 50% in size; note: potency is the fitted concentration of half-maximal effect). Put shortly: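 Tox21 10K compounds were added to HRE-bla ME-180 cells (0.5% dialyzed FBS) and incubated 17 hrs at 37C; ATP-based CellTiter-Glo luminescence then reported cell viability in the same wells.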
(In general: qHTS replaces the single test concentration by a dilution series.)

A short description of assay [2]: qHTS assay to identify small molecule agonists of H2AX - cell viability counter screen (AID 1224847; calls by dose curve; note: nearly all actives have a fitted effect of over 30% in size; note: potency is the fitted concentration of half-maximal effect). The essentials: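 Cytotoxicity counter screen in wild-type CHO-K1 cells: a 3 hr compound treatment at 37C across 15 concentrations, followed by CellTiter-Glo luminescence to gauge viable cells.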
Assay [3] can be described thus: qHTS assay to identify small molecule agonists of the estrogen related receptor (ERR) signaling pathway from Tox21 library (AID 1224849; calls by dose curve; note: nearly all actives have a fitted effect of over 15% in size). The conditions noted are these: ERR reporter cell line, ONE-Glo luciferase, 18 h; at 92.4 µM (top of the series) unless noted. The essentials: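 Agonist signal is luciferase luminescence from an ERR reporter cell line treated 18 h at 37 C with DMSO-dissolved compounds, read 30 min after ONE-Glo addition at room temperature.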

The nature of assay [4]: qHTS RealTime-Glo MT Cell Viability Assay in HepG2 cells - 24 hour (AID 1224867). Note: nearly all actives have a fitted effect of over 50% in size. Note: potency is the fitted concentration of half-maximal effect. The essentials: (§1)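 Viability was tracked continuously by NanoLuc luminescence from prosubstrate reduced by living HepG2 cells, at successive time points over 40 h of compound exposure. Cells with reagent were preincubated 5 h at 37 °C before compound addition.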
A short description of assay [5]: qHTS RealTime-Glo MT Cell Viability Assay in HEK293 cells - 32 hour (AID 1224868). Note: nearly all actives have a fitted effect of over 50% in size. Note: potency is the fitted concentration of half-maximal effect. Put shortly: (§2)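 Viability tracked continuously by luminescence as live cells reduce a prosubstrate for NanoLuc; HEK293 cells preincubated 5 h, compound-treated at 37 C, and read at 0, 8, 16, 24, 32 and 40 h.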
Assay [6] is described as follows: A CellTox Green Cytotoxicity Assay to monitor cytotoxicity in HEK293 cells - 0 hour (AID 1224869). Note: nearly all actives have a fitted effect of over 50% in size. Note: potency is the fitted concentration of half-maximal effect. The essentials: (§3)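 Cytotoxicity was tracked continuously in HEK293 cells by a DNA-binding dye excluded from viable cells. Compounds were transferred in DMSO 5 h after seeding; fluorescence was recorded at intervals up to 40 h.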
Assay [7] is described as follows: qHTS RealTime-Glo MT Cell Viability Assay in HepG2 cells - 40 hour (AID 1224870). Note: nearly all actives have a fitted effect of over 50% in size. Note: potency is the fitted concentration of half-maximal effect. The essentials: (§4)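 HepG2 cells mixed with RealTime-Glo MT reagents (NanoLuc plus cell-permeant prosubstrate) were seeded at 600 cells/well, incubated 5 h at 37 C/5% CO2, then pinned with compounds in DMSO; nonlytic luminescence tracked viability during 40 h treatment.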
Assay [8] can be described thus: A CellTox Green Cytotoxicity Assay to monitor cytotoxicity in HEK293 cells - 40 hour (AID 1224871). Note: nearly all actives have a fitted effect of over 45% in size. Note: potency is the fitted concentration of half-maximal effect. The essentials:
as §3

A short description of assay [9]: qHTS RealTime-Glo MT Cell Viability Assay in HEK293 cells - 16 hour (AID 1224872). Note: nearly all actives have a fitted effect of over 50% in size. Note: potency is the fitted concentration of half-maximal effect. Put shortly:
as §2

The nature of assay [10]: qHTS RealTime-Glo MT Cell Viability Assay in HepG2 cells - 8 hour (AID 1224873). Note: nearly all actives have a fitted effect of over 55% in size. Note: potency is the fitted concentration of half-maximal effect. Put shortly:
as §4

The nature of assay [11]: qHTS RealTime-Glo MT Cell Viability Assay in HEK293 cells - 40 hour (AID 1224874). Note: nearly all actives have a fitted effect of over 50% in size. Note: potency is the fitted concentration of half-maximal effect. The conditions noted are these: RealTime-Glo luminescence; max response: stronger effect = lower value. Put shortly:
(§5)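 Nonlytic bioluminescent viability monitoring. HEK293 at 600 cells/well with reagent; 5 h settle; compound transfer by pintool; plates held at 37 C and read at set time points.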

The nature of assay [12]: A CellTox Green Cytotoxicity Assay to monitor cytotoxicity in HEK293 cells - 24 hour (AID 1224875). Note: nearly all actives have a fitted effect of over 45% in size. Note: potency is the fitted concentration of half-maximal effect. Put shortly:
as §3

The nature of assay [13]: A CellTox Green Cytotoxicity Assay to monitor cytotoxicity in HepG2 cells - 16 hour (AID 1224876). Note: nearly all actives have a fitted effect of over 45% in size. Note: potency is the fitted concentration of half-maximal effect. Put shortly: (§6)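 Real-time, homogeneous cytotoxicity readout: dead-cell DNA staining by CellTox Green in HepG2 monolayers, fluorescence measured at timed intervals up to 40 h of continuous compound exposure.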
A short description of assay [14]: qHTS RealTime-Glo MT Cell Viability Assay in HepG2 cells - 32 hour (AID 1224877). Note: nearly all actives have a fitted effect of over 55% in size. Note: potency is the fitted concentration of half-maximal effect. The essentials: as §1
The nature of assay [15]: A CellTox Green Cytotoxicity Assay to monitor cytotoxicity in HepG2 cells - 40 hour (AID 1224879). Note: nearly all actives have a fitted effect of over 40% in size. Note: potency is the fitted concentration of half-maximal effect. Put shortly:
as §6

The nature of assay [16]: qHTS assay to identify small molecule agonists of the hypoxia (HIF-1) signaling pathway (AID 1224846; active = well fitted activation curve with a large enough effect in the signal ratio in the repeat runs, not every such curve was filed as active; the % refers to the signal ratio). Put shortly: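 Steps: seed ME-180 HRE-bla cells (2,000/well, 0.5% dialyzed FBS); incubate 5 hrs at 37C; pin-transfer compounds or DMSO; incubate 17 hrs; add LiveBLAzer B/G substrate CCF4-AM; measure reporter activation by FRET.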
The nature of assay [17]: A CellTox Green Cytotoxicity Assay to monitor cytotoxicity in HepG2 cells - 24 hour (AID 1224878). Note: nearly all actives have a fitted effect of over 45% in size. Note: potency is the fitted concentration of half-maximal effect. Put shortly:
as §6

Assay [18] in a line: qHTS RealTime-Glo MT Cell Viability Assay in HEK293 cells - 0 hour (AID 1224880). The essentials:
as §5

Assay [19] can be described thus: qHTS assay to identify small molecule antagonists of the estrogen related receptor (ERR) signaling pathway from Tox21 library (AID 1224848). Note: nearly all actives have a fitted effect of over 50% in size. Note: potency is the fitted concentration of half-maximal effect. The essentials: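 Cells: ERR line, 2,000/well; 6 h preincubation 37 C/5% CO2. Cpd in DMSO via pin tool; 18 h, 37 C. ONE-Glo, 30 min RT, luminescence.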

Each structure is given as a SMILES string. A number with no mark means an inactive call. Results filed as inconclusive are left out. Activity calls are given as the source filed them. Unless noted, calls come from the whole dose curve; as a rule, active = well fitted curve in the direction sought with a large enough effect in the repeat runs; inconclusive = weak or mixed curves; inactive = no such curve, though single readings can be large; an effect the other way counts as inactive or inconclusive.

Drawing on PubChem BioAssay (Tox21), this text covers Potency, activity change, positive = activation and max response for 13 compounds.
% is set by controls: 0 for no effect and ±100 for the full control effect.

With `C=CC(=O)[O][Sn]([CH2]CCC)([CH2]CCC)[CH2]CCC`, the Potency in assay [1] is 977 nM (active); in assay [2], 1420 nM (active); in [4] it was 436 nM (active); in [5], 389 nM (active); in assay [7] it was 389 nM (active); in assay [8], 871 nM (active). Also, the Potency is 549 nM (active) in assay [9]; 977 nM (active) in assay [10]; 389 nM (active) in assay [11]; 7760 nM (active) in assay [12]; 616 nM (active) in [13]; 389 nM (active) in assay [14]. Further, in [15], the Potency is 549 nM (active). Further, the activity change, positive = activation in assay [3] is -66.8%. The Potency result in assay [6] is “inactive”.

As for `CCCCC(CC)COC(=O)OOC(C)(C)C` (stereo unspecified), the Potency entry in assay [1], in assay [16], in assay [2], in assay [5], in [6] and in assay [8] was “inactive” each time. For the same compound, the Potency result in assay [9], in assay [12], in assay [13], in [14], in assay [17] and in [15] was “inactive” each time. Also, the Potency entry in assay [18] was “inactive”. For the same compound, the max response in [11] is 0.0606%.

For `O=C(Cl)c1ccccc1F`, the Potency result in assay [1], in [16], in assay [2], in assay [4], in assay [5] and in [6] was “inactive” each time. Also, the Potency result in assay [7], in assay [8], in assay [9], in assay [10], in assay [13] and in assay [14] was “inactive” each time. The Potency entry in assay [17] and in assay [15] was “inactive” each time. The max response in assay [11] is -0.0017%.

As to `CCOP(=O)(OCC)Oc1cc(C)nc(C(C)C)n1`, the Potency result in [1], in [16], in assay [2], in assay [19], in assay [4] and in assay [5] was “inactive” in each case. Further, the Potency result in assay [6], in [7], in assay [8], in assay [9], in assay [10] and in [12] was “inactive” each time. Further, the Potency entry in assay [13], in [14], in assay [17], in assay [15] and in [18] was “inactive” each time. The activity change, positive = activation in [3] is -6.77%. Besides, the max response in [11] was 1.52%.

`O=P(Cl)(Cl)Cl`: the Potency entry in assay [1], in assay [16], in assay [2], in assay [4], in [5] and in assay [6] was “inactive” throughout. Further, the Potency entry in assay [7], in assay [8], in [9], in [10], in assay [12] and in assay [13] was “inactive” in each case. The Potency entry in assay [14], in assay [17], in assay [15] and in [18] was “inactive” each time. Moreover, in assay [11], the max response was 0.904%.

In the case of `CCc1cccc(C)c1N(C(=O)CCl)[C@@H](C)COC`, the Potency in [1] is 49000 nM (active); in assay [19], 61100 nM (active); in assay [13], 49000 nM (active); in [17] it was 49000 nM (active); in assay [15], 49000 nM (active). In addition, the Potency result in assay [16], in [5], in assay [7] and in assay [9] was “inactive” each time. Further, in [3], the activity change, positive = activation was -67.3%. In assay [11], the max response was -25.5%.

Turning to `Nc1nc(N)c(N)c(N)n1`, the Potency result in assay [1], in [16], in assay [2], in assay [19], in assay [4] and in [5] was “inactive” in each case. Also, the Potency result in assay [7], in assay [9], in assay [10], in [14] and in [18] was “inactive” in each case. Further, the activity change, positive = activation in [3] is 0.198%. The Potency was 49200 nM (active) in assay [6]; 49200 nM (active) in assay [8]; 55200 nM (active) in assay [13]; 55200 nM (active) in [17]; 55200 nM (active) in assay [15]. For the same compound, the max response in [11] was 10.2%.

`C=C(C)C(=O)[O][Sn]([CH2]CCC)([CH2]CCC)[CH2]CCC`: the Potency in [1] was 692 nM (active); in assay [2], 713 nM (active); in [4], 436 nM (active); in assay [5], 275 nM (active); in assay [7], 195 nM (active); in [8], 436 nM (active). The Potency in assay [9] was 389 nM (active); in assay [10], 616 nM (active); in assay [11], 245 nM (active); in assay [12], 2190 nM (active); in assay [13], 490 nM (active); in assay [14], 245 nM (active). Moreover, the Potency is 616 nM (active) in assay [17] and 389 nM (active) in assay [15]. Moreover, in assay [3], the activity change, positive = activation was -73.3%. Moreover, in assay [6], the Potency result was “inactive”.

Take `Oc1ccc2[nH]cc(CCCCN3CC=C(c4ccccc4)CC3)c2c1`: the Potency entry in assay [1], in assay [16], in assay [4], in [6], in assay [7] and in assay [10] was “inactive” in each case. The Potency result in assay [12], in assay [13] and in [18] was “inactive” in each case. Moreover, the Potency is 29800 nM (active) in [19]; 23900 nM (active) in assay [5]; 9520 nM (active) in [9]; 19000 nM (active) in [17]; 23900 nM (active) in assay [15]. Besides, the activity change, positive = activation in [3] was -32.1% [at 42.5 µM].

Regarding `CN(C)CCc1c[nH]c2ccccc12`, the Potency entry in [1], in assay [16], in assay [2], in [4], in [5] and in assay [6] was “inactive” throughout. Also, the Potency result in [7], in assay [8], in assay [9], in assay [10], in assay [13] and in assay [17] was “inactive” each time. In assay [15], the Potency entry was “inactive”. Moreover, in [11], the max response was -4.01%.

For the compound `CC(=O)C(Cl)C(=O)N(C)C` (stereo unspecified), the Potency in [1] is 43600 nM (active). The Potency result in assay [16], in assay [2], in [4], in assay [5], in [6] and in assay [7] was “inactive” throughout. The Potency entry in [9], in [10], in assay [13], in [17], in [15] and in assay [18] was “inactive” each time. Besides, in [11], the max response is 3.79%.

Regarding `O=C(Nc1ccc(F)cc1F)c1cccnc1Oc1cccc(C(F)(F)F)c1`, the Potency entry in assay [1], in [16], in [19], in assay [4], in assay [5] and in assay [6] was “inactive” throughout. The Potency result in [7], in assay [9], in [10], in assay [12], in [13] and in assay [14] was “inactive” throughout. Further, the Potency entry in assay [17], in assay [15] and in assay [18] was “inactive” throughout. Moreover, in assay [3], the activity change, positive = activation is 5%. Also, the Potency in assay [8] was 53800 nM (active). Also, the max response in assay [11] is 0.876%.

For the compound `CCOP(=O)(Sc1ccccc1)Sc1ccccc1`, the Potency result in assay [1], in assay [16], in assay [4], in assay [5], in assay [6] and in [7] was “inactive” each time. Further, the Potency result in assay [8], in assay [9], in assay [10], in [13], in assay [14] and in assay [17] was “inactive” in each case. Besides, the Potency entry in assay [15] and in assay [18] was “inactive” throughout. In assay [11], the max response was -12.3%.
